Compound activity as filed in PubChem.
DT40 TDP1 CPT = DT40-hTDP1 cell growth loss with CPT | Potency, µM (titrated, usually from 46.2 µM), without a hit: at the top dose activity change, negative = growth inhibition, usual class: inhibitors | chicken DT40 Tdp1-/-;hTDP1 cells + 20 nM CPT, ATP luminescence, 48 h | 420,000 tested, 12% active | AID 686979; also: potency is read from the fitted curve at half-maximal effect; nearly all actives have a fitted effect of over 55% in size
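Cell growth measured by CellTiter-Glo luminescence after a minimum 48 h, 37 C compound exposure with 20 nM CPT in Tdp1-knockout DT40 cells stably expressing hTDP1, seeded 400/well; qHTS titration format.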
HT1080 IDH1KD tx = toxicity to HT-1080 IDH1 knockdown cells (counter line) | HT-1080 IDH1 knockdown viability, ATP luminescence, 48 h | Potency, µM (doses to about 46.1 µM), for the others: at the highest dose activity, negative = toxicity, most hits filed as cytotoxic | 360,000 tested, 2% active | AID 686971;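 also: potency is read from the fitted curve at half-maximal effect; 0% = DMSO wells and -100% = cell-free medium wells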
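Viability of IDH1-knockdown HT-1080 fibrosarcoma cells was assessed by CellTiter-Glo after 48 h at 37 °C with titrated compound; concentration-effect curves were classified by fit quality and response size.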
ALOX12 inh = blocks human arachidonate 12S-lipoxygenase; P18054; purified 12hLO, xylenol orange hydroperoxide absorbance; Potency, µM (highest dose often 108 µM), without a hit: at the highest dose activity change, negative = inhibition, actives largely listed as inhibitors; 580,000 tested, 1.1% active; also: potency is read from the fitted curve at half-maximal effect
Target sequence (P18054 whole entry, looked up): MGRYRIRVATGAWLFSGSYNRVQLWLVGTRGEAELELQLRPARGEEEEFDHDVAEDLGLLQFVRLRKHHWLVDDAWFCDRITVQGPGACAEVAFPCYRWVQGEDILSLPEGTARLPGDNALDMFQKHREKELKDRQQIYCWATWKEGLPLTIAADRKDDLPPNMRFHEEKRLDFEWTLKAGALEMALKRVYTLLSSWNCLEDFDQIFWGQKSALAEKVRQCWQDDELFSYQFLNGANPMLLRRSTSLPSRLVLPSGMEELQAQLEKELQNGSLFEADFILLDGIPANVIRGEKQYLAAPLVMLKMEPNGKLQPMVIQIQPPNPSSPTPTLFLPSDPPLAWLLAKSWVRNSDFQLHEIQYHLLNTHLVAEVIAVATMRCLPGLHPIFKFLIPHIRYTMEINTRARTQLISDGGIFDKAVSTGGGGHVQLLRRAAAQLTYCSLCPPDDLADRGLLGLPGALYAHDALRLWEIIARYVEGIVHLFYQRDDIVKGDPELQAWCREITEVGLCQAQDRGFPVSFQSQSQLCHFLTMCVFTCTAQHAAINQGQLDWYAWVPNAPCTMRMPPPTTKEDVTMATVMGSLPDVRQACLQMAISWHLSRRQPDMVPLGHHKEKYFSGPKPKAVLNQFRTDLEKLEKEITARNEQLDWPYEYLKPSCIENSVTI
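Purified human 12hLO (150 nM final) in 25 mM Hepes, 0.01% Triton X-100, pH 7.0 was preincubated 15 min at room temperature with compound. Then 40 uM arachidonic acid was added, 30 min. Hydroperoxide was read by Fe-XO absorbance ratio 573/405 nm.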
HT1080NT lethal = kills 2HG-producing HT-1080-NT fibrosarcoma cells; HT-1080-NT fibrosarcoma viability, CellTiter-Glo ATP luminescence, 48 h; Potency, µM (doses to about 46.1 µM), for the others: at the highest dose activity, negative = less viability, usual class: cytotoxic; 360,000 tested, 1.6% active; AID 686970;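 also: NT is the 2HG producing partner of a matched IDH1 knockdown line; potency is read from the fitted curve at half-maximal effect; 0% = DMSO-treated cells and -100% = media-only wells without cells; nearly all actives have a fitted effect of over 55% in size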
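Fibrosarcoma NT cells, 750 per well in 5% FBS RPMI, were exposed to compound for 48 hours. Viability: CellTiter-Glo luminescence.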
TDP1 cell noCPT = qHTS for Inhibitors of human tyrosyl-DNA phosphodiesterase 1 (TDP1): qHTS in cells in absence of CPT | DT40 Tdp1-/- hTDP1 cells, no CPT, ATP luminescence, 48 h | Potency, µM (top dose mostly 46.2 µM), for the others: top-dose activity change, negative = growth inhibition, most hits filed as inhibitors | 420,000 tested, 15% active; also: potency is read from the fitted curve at half-maximal effect; nearly all actives have a fitted effect of over 55% in size
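Stably hTDP1-transfected Tdp1-null chicken DT40 cells were treated with library compounds minus camptothecin and grown for at least 48 hr at 37 °C, after which cellular ATP was quantified by luminescence.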
IL-1B inflam inh = inflammasome signaling inhibition, IL-1 beta readout; 360,000 tested, 4.7% active; activity change, % at 57.5 µM; THP-1 LPS/ATP IL-1B secretion, AlphaLISA, 16 h; hits give low values; in the data active = activity change below about -50%; inconclusive = mostly about -30% to -49%
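THP-1 cells pretreated 1 hr with compounds (up to 57.5 uM final), then stimulated with LPS (250 ng/mL final) plus ATP (1.25 mM final); secreted IL-1B measured by AlphaLISA after 16 hr, decreased signal indicating inhibition.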
* hit, by the source's call; u = inconclusive; x = no result shown; [ ] = another dose, or the depositor's remark. This is one part of a sample in which hits are shown more often than they occur. Unless noted, calls follow the shape of the dose curve; as a rule, active = well fitted curve in the direction sought with a large enough effect; inconclusive = small, poorly fitted or top-dose-only effect, or another doubt; inactive = no such curve, though single readings can be large; an effect the other way counts as inactive or inconclusive. Unless noted, % is scaled to controls: 0 for no effect and ±100 for the full control effect.

SMILES | DT40 TDP1 CPT | HT1080 IDH1KD tx | ALOX12 inh | HT1080NT lethal | TDP1 cell noCPT | IL-1B inflam inh
CC(NC(=O)c1ccc2nc(CCc3ccccc3)oc2c1)c1ccccc1 (stereo not given) | 21µM* | x | 9% | x | u | x
CC(C)CCNC(=O)C12CN(Cc3ccccc3)CC1C(c1cccc([N+](=O)[O-])c1)=NO2 (stereo not given) | -29% | -8% | -3% | 0% | u | -12
O=C(N/N=C/c1cn(-c2ccccc2)nc1-c1ccc(F)cc1)c1ccc(Br)o1 | 21µM* | -12% | 431% | -4% | 23µM* | -56*
CCS(=O)(=O)N1CCc2cc(C(=O)c3cc4cc(Cl)ccc4o3)ccc21 | x | x | -20% | x | x | x
Cc1ccc(OCC(=O)Nc2ccc3nc(SCC(=O)N4CCc5ccccc54)sc3c2)cc1 | 3% | x | 1% | x | 4% | x
CC(C)=CCN1CCN(CCO)CC1 | x | x | 17% | x | x | x
FC(F)(F)c1cccc(N2CCN(c3ccc4nnc(-c5ccccc5)n4n3)CC2)c1 | 16µM* | -12% | u | -2% | u | u
Cc1cc([N+](=O)[O-])ccc1NC(=O)Cc1ccc(F)cc1 | 6% | 3% | -17% | 3% | -3% | -59*
CCN(C(=O)CN1C(=O)C(c2ccccc2)=NC12CCCCC2)c1cccc(C)c1 | x | x | 6% | x | x | x
CC(=O)NC(C)(c1ccccc1)c1nc(/C=C/c2ccccc2)cs1 (stereo not given) | u | -14% | -11% | -26% | 16µM* | -15
O=C(NCCc1c[nH]c2ccccc12)C(=O)Nc1cc2c3c(c1)CC(=O)N3CCC2 | u | u | u | -25% | u | 30
CC(=O)Nc1ccc(NC(=O)c2ccc(-c3ccccc3Cl)o2)cc1 | u | 5% | u | 3% | -28% | -18
Cc1[nH]c2ccc(C(=O)N(Cc3ccccc3)C3CCS(=O)(=O)C3)cc2c1C (stereo not given) | x | x | 21% | x | x | x
O=C(c1cc([N+](=O)[O-])ccc1N1CCOCC1)N1CCCCC1 | 0% | 10% | -21% | 11% | 1% | 9
O=S(=O)(Nc1ccccc1N1CCCC1)c1ccccc1C(F)(F)F | 21µM* | -4% | 3% | 1% | 21µM* | 36
CC(C)(C)c1ccc(Cn2nnc3c(=O)[nH]c(C4CCCN(C(=O)c5cccs5)C4)nc32)cc1 (stereo not given) | 16µM* | u | -27% | u | u | u
CCCCCCCCCCOC(=O)Cn1c(COc2ccc(Cl)cc2)[n+](C)c2ccccc21 | 4.1µM* | -22% | u | -24% | 4.6µM* | -72*
CC1(C)CN(C2CCCCC2)C(=O)[C@H]1CC(=O)Nc1ccc(Br)cc1 | u | 17% | -7% | 17% | 18µM* | -28
CC(=O)c1ccc(Nc2ccc([N+](=O)[O-])c3nonc23)cc1 | u | u | -4% | u | 23µM* | -12
COCc1nc(CNC(=O)c2sc3cccc(F)c3c2Cl)no1 | x | x | 50% | x | x | x
O=C(O)CCC(CNS(=O)(=O)c1ccc(Cl)s1)C(F)(F)F (stereo not given) | x | x | -28% | x | x | x
COCCNC(=O)C1(C)CCN(Cc2ccc(C(C)C)cc2)C1 (stereo not given) | u | 19% | -1% | 22% | 21µM* | 1
Cn1c2c(c(=O)n(C)c1=O)C(c1ccc(C(=O)O)cc1)C1=C(CC(C)(C)CC1=O)N2 (stereo not given) | x | x | -10% | x | x | x
Cc1occc1-c1nnc(SCC(=O)c2c[nH]c(C(=O)N3CCCC3)c2)n1-c1ccccc1 | x | x | 14% | x | x | x
CCc1cccc2c(C(=O)CN3C(=O)NC4(CCCCC4)C3=O)c[nH]c12 | 5.8µM* | u | -8% | -26% | 5.8µM* | -2
SMILES | DT40 TDP1 CPT | HT1080 IDH1KD tx | ALOX12 inh | HT1080NT lethal | TDP1 cell noCPT | IL-1B inflam inh
Cc1cccc(C)c1N1CCN(c2ccc3nnc(C(F)(F)F)n3n2)CC1 | 21µM* | u | u | u | 21µM* | -19
O=C(Nc1ccc(-c2nc3cccnc3s2)cc1)c1ccco1 | u | -9% | 9% | 3% | 13µM* | -23
Cc1ccsc1C(=O)N1CCCC1(C)C(=O)NCC(C)C (stereo not given) | -9% | 12% | 5% | 1% | -12% | 4
CCOC(=O)c1sc2nccc(N(C)C)c2c1N=CNOCc1ccccc1 | u | -24% | -17% | -29% | u | -7
Cc1cccc(C)c1NC(=O)Nc1sc2nc3n(c(=O)c2c1C)CCC(C)CC3 (stereo not given) | x | x | -9% | x | x | x
Cc1cccc(N2C(=O)CCSC23C(=O)N(Cc2ccc(F)cc2)c2ccccc23)c1 (stereo not given) | 9.2µM* | x | 0% | x | 6.5µM* | x
Cc1cc(C)cc(Nc2cc(C(=O)NCCCN(C)C3CCCCC3)c3ccccc3n2)c1 | 4.6µM* | x | u | x | 3.3µM* | x
CCCCn1nnnc1C(c1ccccc1)N1CCN(c2ccccn2)CC1 (stereo not given) | -46% | 10% | 0% | 15% | 16µM* | u
COc1ccc(-c2ccc(NS(=O)(=O)c3cc(C)c(C)cc3C)cc2)nn1 | 21µM* | x | u | x | u | x
COc1cc(COc2cc(N)c(Cl)cc2C(=O)CCC2CCN(CCNS(C)(=O)=O)CC2)cc(OC)c1 | 27µM* | x | -28% | x | 16µM* | x
CCOc1cc(C(=O)Nc2ccc(-c3nc4ccccc4s3)cc2Cl)cc(OCC)c1OCC | u | x | -11% | x | 23µM* | x
COc1ccc(NC(=O)Nc2c(NC3CCCC3)c3ccccc3oc2=O)cc1OC | x | x | -25% | x | x | x
COCOCCn1cc(CN2CCS(=O)(=O)N(Cc3ccc(-c4ccc(OC)c(OC)c4)cc3)C(CC(C)C)C2=O)nn1 (stereo not given) | 21µM* | -12% | u | -17% | 18µM* | -10
COc1ccc(C(CNC(=O)COc2ccccc2)N2CCCCC2)cc1 (stereo not given) | -25% | 8% | -2% | 1% | 0% | 0
Cc1cccc(C(=O)Nc2cccc3c2CCCC3)c1 | 18µM* | -1% | 8% | 0% | 9.2µM* | -5
